Whole data set: some 9,900 sequences, median “r (bound/input frequency ratio)” near 0.7, cut for the highest 2% near 6.5. The list comes from a sample in which the highest values are over-represented; it also holds similar and randomly drawn sequences.
B1: ENSMUSG00000061578.1057|Ksr2 (ssRNA)
RNA: GGGAGUUCUACAGUCCGACGAUCGCUUCGAUAUCCGCAUGCUAUGUGAAAGUCUGAUGACUCAAAUCAAAGUUUGGUUUUUCUUUUCUACUACUCUGAAGGAAAAUCUCAGCUUGGCUAUUUCUUCAUGUUUUAAAAAUGUCUUGACUUCUCUCAGCAACCAACUUCAGGUGCCAGGAUAUGAGAUGCUAAGGUUCAGGGGUGGUGGAGGUGAUUCUAUCCAGUGGCCAGCAAUACCCAAAAGCAGCCAACCAUGAAAAUAGAGGUUUGUAAUGUACAGAAGGCUGGGGGAGCUUUCAGGGGUCUCUUGCGGUCGCACUAGUGUGGAAUUCUCGGGUGUCAAGG
B2: ENSMUSG00000043670.174|Diras1 (ssRNA)
RNA: GGGAGUUCUACAGUCCGACGAUCGCUUCGAUAUCCGCAUGCUACAGCAAAGUCCCUGUGUGCGGUGAUAGGACUAGUGGCUGCUGCCCUAGGGCUCUGACAGAAUCUGAGCCUCUUUGCUGGUCAUGUGUACUCUGGAGACUGUCCCCCAUGUCUGCCCUGAGUUACGGAGCCCCUGUGGUAUCUGCGAGACUGUCCAGGAGACUUGAGUGGCUCCUGGGCCUGUGUCCCACCCAGAUGAGGGUGACUUAGAAUUCUGUGUUUAUGUGCCUGUGUGUGUGGAUGGGUGUGUGUCUGUCUUGGGCUCUUGCGGUCGCACUAGUGUGGAAUUCUCGGGUGUCAAGG
B3: ENSMUSG00000029636.81|Wasf3|153:157 (ssRNA)
RNA: GGGAGUUCUACAGUCCGACGAUCGCUUCGAUAUCCGCAUGCUAUGAUGUCUUCCAACCAGUGGGUGAUACGUUUUCCUGUUUCUUCCCUUUGCAAAUUGAAUUCCAGGUAGAUAUGGUUGUAGAGGGGAAAGUUUAACAAAUCAGAAUGAAAUGUUUGUCUGUUUGCACACUGGGCCUGGUGGCCUCCAAGGAAAACACAACGAUCGUUUGCUUUCUCUAUCUUGGCGCUUGCAACCGAGAGCGGCCAUUUUUAUGAGGGGAGCCCUGUGGGUACUCAUGUGGAAAGUGCCCACUGACUUUGGCUCUUGCGGUCGCACUAGUGUGGAAUUCUCGGGUGUCAAGG
B4: ENSMUSG00000029028.64|Lrrc47 (ssRNA)
RNA: GGGAGUUCUACAGUCCGACGAUCGCUUCGAUAUCCGCAUGCUAUGGGUAUGCUGUAGAUGUCUGUGUAGGUGUGGAUAUGCUGUAGGUAUCUGGGUGUGCUGUAGGUGUCUGUGUGGGUGUGGGUGUGCUGUGGGUGUCUGUGUGGGUGUGCUGUAGGUGUCUGUAGGUGUGGGUAUGCUGCAGGUGUGGGUGUGCUGUAGAUCUCUAUAGGUGUGGGUGUGCUGUAGGGGUCUGUGUGGGUAUAGGUGUGGGUGUGCUGUAGAUUCUGUGUAACUGGUUCUUUGCUGUUUCUCUGGGUGUUUCUCUUGCGGUCGCACUAGUGUGGAAUUCUCGGGUGUCAAGG
B5: ENSMUSG00000058297.508|Spock2 (ssRNA)
RNA: GGGAGUUCUACAGUCCGACGAUCGCUUCGAUAUCCGCAUGCUAUAGCCUGGGAGUUCUGGCAGGAGGCAAAGUUGGUGAGAGUCCUGGGACAUCUUACCCCCAGUGUUCCACAGGAGUCGUGACCACGUGUGAUGGGUGGGCACAGGUCUGCCUUGCUCCAGCCCCCUCCCUUGGUUUCUGUUGGUACCCAUUUGGCUUUUAUCUGCUUUCUGCUUCACCACUAAGUGCGUAGGUGGGGUCUUUUGAUAUCGGCUCCCCAAAGCCCAAGCCCACAGCCCUAGGAGAGAACCAGGGGCCCAUCUCUCUUGCGGUCGCACUAGUGUGGAAUUCUCGGGUGUCAAGG
B6: ENSMUSG00000031028.667|Tub|229:233 (ssRNA)
RNA: GGGAGUUCUACAGUCCGACGAUCGCUUCGAUAUCCGCAUGCUAAGGACAGGCAAAAUUUCUCUAGCUGAGAGCACACUUAGCCAGUUUUCACGCCUAGAACAUAUAUGUCGAUUUGCACAUGAUUGUCUUUUCCUAUUUUGGAGUGGUCAGACAUUUUAUUUUUGUUCAAAAUUAUCUGGAGUUUUAGACAAACUUGCAAAACUGUGCUUUUAUUAAGUGACUUUUUGAAUAAACUUUUUGGUAUUCUGAAGCAAAUGUAUUUAUUUAUUGCAUACUGCAAUGACAAACUUGGUAUUUUCCCACUCUUGCGGUCGCACUAGUGUGGAAUUCUCGGGUGUCAAGG
B7: ENSMUSG00000058297.445|Spock2|189:193 (ssRNA)
RNA: GGGAGUUCUACAGUCCGACGAUCGCUUCGAUAUCCGCAUGCUAUGGUGGGGCUGAAGGUUCCCAAGUAGCUUCUAGUUAAGCAAGCUUCGUGUUUCCUCAGGAGCAAGGUCACACAGGUCAGAUUAUUGUCGGUCCUGCGGGCCUCAUCCUUGAAUAAGCUGCCUGCCCAGUUCCUCCAUCCGUGUUCCUGCCUGCUCCCGUUCCCUUGUUGCGGGCAGGAGAGGUAGGGCACACAUGGAAAGAGUUCAACCAAAUUACGGCAGCACCACAUCUUGCCGAGCCCUGGAGCUGCCCUACUAAGACUCUUGCGGUCGCACUAGUGUGGAAUUCUCGGGUGUCAAGG
B8: ENSMUSG00000028439.22|Fam219a|136:142 (ssRNA)
RNA: GGGAGUUCUACAGUCCGACGAUCGCUUCGAUAUCCGCAUGCUACGCUGACCUGGGCCCGGUGGGAUGCAGCAGGAGAGACCCCUACCCUGCUGGUCCACUGGUCCCCAGCCCCGCGCCUCUUAGAGCCGCCAACCUCGUAACAGUCAUUGCUUCCUCCUAUGGUAGGACGUGUACCUCACACACAUCAAGGAGCCGGAGAAACCAAAACCGGGUCUGUCUCCAGCCCCGGGGCUGAGGAGGGGUGGGCACUGUUUGUUCGGUUACUUGGGGGGAACCACACCCAAGCACCCUGCCACCUCUCCCUCUUGCGGUCGCACUAGUGUGGAAUUCUCGGGUGUCAAGG
B9: ENSMUSG00000061578.153|Ksr2|12:16;34:49;85:89 (ssRNA)
RNA: GGGAGUUCUACAGUCCGACGAUCGCUUCGAUAUCCGCAUGCUAGACGGUCCUGGCAUACCAUGAUGGGUUACAUGGCACACACACACACACAAACUGUUUACAAUGGUCUCCCUGCCUCUCACGGGCACACAUCCAGGAGAAUGCACAUAGAGAGGUUCUGUGGUCUCUGCUGUCGCCUGGUGCUGAAUCCUGAGUGGUUUCCCCACUGAGGACCCUGUGACCCUGUGACCCUUGGCCCCUCCCUUAUUGUGCACACUCAGCACCCCAUCUUCCAAGCCUUUCUUCAUCCCCCACCUUCUUUUCUCUUGCGGUCGCACUAGUGUGGAAUUCUCGGGUGUCAAGG
B10: ENSMUSG00000028439.351|Fam219a (ssRNA)
RNA: GGGAGUUCUACAGUCCGACGAUCGCUUCGAUAUCCGCAUGCUACCCCCCACCGCAUCCCCACUGGGCUCUUUGACUCACCCUUCUAGAACAUGGGUGCCUCCUCUCUUUAGACUGCUGCCUUUGCCUCUGACUUCCUGUGGGAUUGAGAGCCAAGGGCCAGUGCCCUUGUGAGCGCACUAGUUCCGAAGCAGGCAAGGGCAUUAGGUGGUAUAUACAUAGCGGGUAGGGGUAGGAAGCUGGCAGCCUGCAGCUUCCAAGUCCAAGGAGAGCACACAGUUCCCUCCUUCCCUGCCUGGAAGUUGCUCUUGCGGUCGCACUAGUGUGGAAUUCUCGGGUGUCAAGG

What follows are binders tested against TDP-43 (Homo sapiens, UniProt Q13148 1-414) (assay: RNA Bind-n-Seq with designed 260-mer pool; 25 mM Tris-HCl, 150 mM KCl, 3 mM MgCl2, BSA (printed 500 mg/mL), 20 units/mL SUPERase IN; pH not stated; 500 nM RNA pool, 1 h, 4 C; TDP-43 5, 50, 500 nM; high values mean tight binding). Settings: protein: recombinant; tags: SBP (GST cleaved off with PreScission; pGEX-GST-SBP).
Sequence of TDP-43 (Q13148 whole entry): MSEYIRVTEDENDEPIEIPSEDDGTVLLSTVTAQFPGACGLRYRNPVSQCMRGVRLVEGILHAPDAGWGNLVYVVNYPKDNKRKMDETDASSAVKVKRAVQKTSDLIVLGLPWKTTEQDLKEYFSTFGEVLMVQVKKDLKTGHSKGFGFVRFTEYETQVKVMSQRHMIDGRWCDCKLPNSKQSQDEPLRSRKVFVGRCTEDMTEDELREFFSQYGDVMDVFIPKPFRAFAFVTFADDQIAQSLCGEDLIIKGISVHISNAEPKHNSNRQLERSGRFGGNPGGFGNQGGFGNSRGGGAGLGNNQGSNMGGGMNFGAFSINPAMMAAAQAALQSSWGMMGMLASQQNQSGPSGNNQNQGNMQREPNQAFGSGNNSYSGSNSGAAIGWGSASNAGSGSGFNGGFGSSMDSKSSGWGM
Method in brief: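 In 25 mM Tris-HCl, 150 mM KCl, 3 mM MgCl2, BSA and SUPERase IN, 500 nM of an in vitro-transcribed 260-nt 3′ UTR oligo pool was incubated for 1 h at 4 °C with SBP-tagged TDP-43 (5, 50 or 500 nM) captured on streptavidin beads. RNA remaining after washes was biotin-eluted, reverse transcribed, PCR-amplified and sequenced. Binding, R, is the bound-sample abundance of each oligo, normalized to mapped reads, divided by its abundance in input. Each duplicate used a separate, independent protein batch.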
For B1, the binding signal was 0.83 R (bound/input frequency ratio). B2 was tested, and the binding signal was 5.89 R (bound/input frequency ratio). B3 was tested, and the binding signal was 5.11 R (bound/input frequency ratio). B4 was tested, and the binding signal was 5.28 R (bound/input frequency ratio). For B5, the binding signal was 0.768 R (bound/input frequency ratio). For B6, the binding signal was 0.0728 R (bound/input frequency ratio). In the case of B7, the binding signal is reported as 0.0933 R (bound/input frequency ratio). With B8 the binding signal was 0.559 R (bound/input frequency ratio). For B9, the binding signal was 1.47 R (bound/input frequency ratio). In the case of B10, the binding signal is reported as 0.423 R (bound/input frequency ratio).
